Data taken from the supplement of paper PMC6555819.

System: RARb homodimer (NR concentration 270 nM)
Assay: PBM binding z-score (relative to random genomic background probes); higher = stronger binding; sequences stand for … in GC…GCGATTGACAGCGTAGAATGAAGG
How it was run: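 Custom Agilent 4×180K protein-binding microarrays carried double-stranded probes. Their 34-nt variable regions held direct-repeat seeds, single-nucleotide variants, half-site ablations and random human genomic background sequences. Arrays were incubated 1 h with ligand-free nuclear receptor dimers in PBS pH 7.4, 2% milk, 0.02% Triton X-100, 1 mM DTT, 0.2 mg/mL BSA and 0.4 mg/ml salmon testes DNA. Antibodies against each partner (one per run) detected binding, and scanned fluorescence was regression-normalized. Binding z-scores use random background probes as reference.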

Question: How did the PBM binding z-score turn out when GGAAAGAGGGCATTCGAGTTGATAGCATGGCGAT was run?
Answer: 1.42

Question: Which PBM binding z-score does the source give for CCTACTGGGCCAAGAAAGGTCATTGATTCAGTGA here?
Answer: 4.44

Question: With GCAGACAGTTGAAACGCAGGTAACTCAGGGTGGC as the sequence, how does the PBM binding z-score read?
Answer: -0.639

Question: Which PBM binding z-score does the source give for CCGACTGGGGCAAAGCTTACCATACTCAGTACGA here?
Answer: -0.047

Question: TAGCCTAGGTCAGATCGGGCCAATATACGCTATA was tested. Which PBM binding z-score did it give?
Answer: 2.28

Question: Which PBM binding z-score does the source give for CGTCCGAGGTCAGCAGGTCAGTGAAAGCGACGTG here?
Answer: 4.89

Question: ATCTCTAGGTAAAAGCTCAGTGAATCCCGAGGAT was tested. Which PBM binding z-score did it give?
Answer: -0.335

Question: With GGAACGAGGGCAAGTTGATACCAGAGTTTGATGG as the sequence, how does the PBM binding z-score read?
Answer: 1.43

Question: For AGAATGAGGTTATTAAGTTCAGGGAATTGCGGTC, which PBM binding z-score is on record?
Answer: 2.35

Question: How did the PBM binding z-score turn out when GCTAGTTGGTTAGTAAAAGGTCACACACCGGTCG was run?
Answer: 4.86

Question: With AATACAGTGTCACTAGGCCAGAGTAGGTACGAAT as the sequence, how does the PBM binding z-score read?
Answer: 0.565

Question: How did the PBM binding z-score turn out when GGAACGAGGGCAAGTTGCTAGCAGAGTTTGATGG was run?
Answer: 1.37

Question: Which PBM binding z-score does the source give for ATACCAAGGTGATCGTGAGGTCGTGGATACTAAC here?
Answer: 1.77

Question: For TGTCAAAGTTCAAATGTAACGTAAGTATCCACAC, which PBM binding z-score is on record?
Answer: 3.94

Question: With CCTACTGGGCCAAGGTCATTGTTCAGTCAAAGCA as the sequence, how does the PBM binding z-score read?
Answer: 3.27

Question: TCGAGTAGGTTAGTCGGGGCATTTAGCCAACATA was tested. Which PBM binding z-score did it give?
Answer: 0.426

Question: With CCGAGTAGGTTATGGGGCTTTCAGGCAACGGTGA as the sequence, how does the PBM binding z-score read?
Answer: 0.416

Question: AGAACGAGGGCACGCTGAGTTGATAGGAGAGTAG was tested. Which PBM binding z-score did it give?
Answer: 1.22

Question: How did the PBM binding z-score turn out when CCGACTGGGGCAAAGGTTACCATTCTCAGTACGA was run?
Answer: 2.08

Question: Which PBM binding z-score does the source give for CCTTACGGGTCACTGACAGATTATAGCATTTGGA here?
Answer: 3.01

Question: For CGTCCAAGGTGAAAGGTCAGTGAAGAGATGACGG, which PBM binding z-score is on record?
Answer: 4.53

Question: How did the PBM binding z-score turn out when ACAGAAAGGTGAGTGAAGGTAACTCAGCTGGACG was run?
Answer: 1.15

Question: With TGTCAAAGTTCAAAGGTAACGGAAGTATCCACAC as the sequence, how does the PBM binding z-score read?
Answer: 3.76

Question: How did the PBM binding z-score turn out when ACCGAAAGGTCGAGGTGAGTATAGAGAAAGGGAA was run?
Answer: 2.81

Question: Which PBM binding z-score does the source give for ATCTCTCGGTAAGACTCAGTTCAGTGAAGAACGC here?
Answer: 1.05

Question: With CCTTACGGGTCAAGATTATAGCACGGGTGGTACG as the sequence, how does the PBM binding z-score read?
Answer: 2.79

Question: For ATCTCTAGGTAACCAAGTTAAGTGAATGCCGAAC, which PBM binding z-score is on record?
Answer: 0.215

Question: With GATACAGGCTCAAGGCCAGAGTACGCGTATTGAT as the sequence, how does the PBM binding z-score read?
Answer: -0.491

Question: With GCAAGCAGGCCATTTGGGTCACTCAATGACGGGC as the sequence, how does the PBM binding z-score read?
Answer: 1.76

Question: Which PBM binding z-score does the source give for AGAATGAGGTTATACGTCGATCAGGGAAGAAAGT here?
Answer: 0.644

Question: With TATACAGGTTCAAAGGCCAGAGTACGAATGTCGA as the sequence, how does the PBM binding z-score read?
Answer: 1.82

Question: For ACTAGCAGGCGAAGTTTGGGTCACTCAAACAAAG, which PBM binding z-score is on record?
Answer: 1.48

Question: ATTTCTAGGTAAGACTCAGTTCAGTGAAGAACGC was tested. Which PBM binding z-score did it give?
Answer: 0.518

Question: Which PBM binding z-score does the source give for GCTATTGGTTGAAAGGGCAACCGAATGATTCTCG here?
Answer: 1.94

Question: How did the PBM binding z-score turn out when CGAACTAGGTCATCCTGGACAGTGAATACATTGA was run?
Answer: 2.86

Question: Which PBM binding z-score does the source give for ATATCTAGGTTAAGGGTCATTCAGGTTGGTTCGC here?
Answer: 3.97

Question: For ATATGTTGGTTAAGGGTCATTCAGGTTGGTTCGC, which PBM binding z-score is on record?
Answer: 3.84

Question: Which PBM binding z-score does the source give for CAAACTAGGTCAACGGTCAAAGTCGAGCCAACCA here?
Answer: 3.76

Question: TCTGATAGGTCAACGATGGTCAGCTAATCTGCTA was tested. Which PBM binding z-score did it give?
Answer: 3.94

Question: How did the PBM binding z-score turn out when AGTATGAGGTTATACGTAGATCAGGGAAGAAAGT was run?
Answer: 0.828
